The whole screen tested about 5,500 compounds, of which about 2,000 (36%) were called active. Roughly 18% stayed inconclusive and do not appear here. Rule as the data show it: active = normalized growth mostly below about 0.91 (no sharp cut-off); inconclusive = no clear call, values can overlap the other calls; inactive = mostly above about 0.92. This is one part of the list.
Test: chemical genetic growth profiling, strain panel (AID 1159580);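 also: tested at 20 µM; growth read once vehicle control cultures reached saturation at 30 °C; 1 = growth at the plate median or of vehicle wells; lower values mean less growth of the strain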
Settings: S. cerevisiae deletion strains, growth OD

Measured: normalized growth

CC/C=C\C/C=C\C/C=C\C/C=C\C/C=C\CCCC(=O)OCC
inactive: locus YHR030C, strain SLT2, active compounds read low 0.979 | locus YHR079C, strain IRE1, active compounds read low 0.924 | locus YJL095W, strain BCK1, active compounds read low 0.945 | locus YJR066W, strain TOR1, active compounds read low 0.94 | locus YLR113W, strain HOG1, active compounds read low 0.902 | locus YNL183C, strain NPR1, active compounds read low 0.927 | locus YOR231W, strain MKK1, active compounds read low 0.949 | locus YPL256C, strain CLN2, active compounds read low 0.897

Source: PubChem BioAssay AID1159580 (chemical genetic matrix, 2015)
